The source made the active and inactive calls. Unless noted, how the calls were made is not given here.
What was measured:
[1] = anti-His antibody binders, primary screen, artefact control for SMM control protein annotation, biochemical, small-molecule microarray, 635 nm fluorescence (AID 1128); conditions: anti-His Alexa647 antibody binding, higher = more signal;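 further: score merges feature fluorescence with signal-to-noise for each printed compound spot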
[2] = tested on: Human papillomavirus type 1a E7 protein (residues 1-88); test: HPV1a E7 small-molecule binders, primary screen, biochemical, small-molecule microarray, residues 1-88, 635 nm (AID 1129); conditions: small-molecule microarray binding, fluorescence 635 nm; higher = more signal
[3] = biological target: Focal adhesion kinase 1 (Homo sapiens) (UniProt Q05397); test: small-molecule microarray binders of FAK, primary screen, biochemical, 635/667 nm fluorescence, BSA, DTT (AID 1130); conditions: PTK2 binding, 635 nm fluorescence, higher = more signal;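 further: composite of spot emission at 667 nm and signal to noise over triplicate slides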
[4] = tested on: Fibrinogen (Alexa647-labelled); test: fibrinogen binders on compound microarrays, profiling panel, artefact control for SMM control-protein annotation, biochemical, small-molecule microarray, 635/667 nm fluorescence (AID 1131); conditions: fibrinogen-A647 binding fluorescence, higher = more signal;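 further: z-score merges 667 nm fluorescence with per-spot signal-to-noise over triplicate slides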
[5] = biological target: Follistatin (Homo sapiens) (UniProt P19883); test: follistatin binders on small-molecule microarrays, primary screen, biochemical, small-molecule microarray, 635/667 nm fluorescence (AID 1132); conditions: FST binding, 635 nm fluorescence, higher = more signal
[6] = biological target: Fibroblast growth factor 2 (Homo sapiens) (UniProt P09038); test: FGF2 binders on small-molecule microarrays, primary screen, biochemical, small-molecule microarray, 635/667 nm fluorescence (AID 1133); conditions: small-molecule microarray binding, FGF2, fluorescence 635/667; higher = more signal
[7] = mitochondrial membrane potential change in A549 cells, profiling panel, cell-based, JC-1 fluorescence, basal, 24 h, 100 nL (AID 1138); conditions: higher = more signal;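 further: A549 lung adenocarcinoma cells under basal conditions with no added stimulus; test concentration not given here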
[8] = tested on: Lefty1; test: Lefty1 binders on small-molecule microarrays, primary screen, biochemical, small-molecule microarray, 635/667 nm fluorescence (AID 1139); conditions: small-molecule microarray binding, fluorescence 635/667; higher = more signal
[9] = tested on: wheat germ agglutinin (Triticum aestivum), Alexa647-labelled; test: wheat germ agglutinin binders on compound microarrays, profiling panel, artefact control for SMM control-protein annotation, biochemical, small-molecule microarray, 635/667 nm fluorescence (AID 1140); conditions: WGA-A647 binding, 635 nm fluorescence, higher = more signal;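 further: score merges 667 nm feature emission with signal to noise over triplicate slides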
[10] = biological target: Luciferin 4-monooxygenase (Photinus pyralis) (UniProt P08659); test: firefly luciferase enzyme inhibitors, primary screen, biochemical, luminescence, purified enzyme, 2006 set (AID 1141); conditions: SteadyGlo luminescence, 30 min, higher = more signal, called active from +8 up or from −8 down;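 further: cell-free assay with purified firefly luciferase at 100 ng per well in PBS; test concentration not given here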
[11] = tested on: Wnt5a (protein binding on small-molecule microarray); test: Wnt5a binders on small-molecule microarray, primary screen, biophysical, 635/667 nm fluorescence (AID 1142); conditions: 635 nm fluorescence, higher = more signal;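 further: fluorescence read at 667 nm with signal to noise per printed feature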
[12] = cell viability in Huh7 cells, primary screen, cytotoxicity control for HCV replication inhibitor project, CellTiter-Glo luminescence, basal, 48 h (AID 1143); conditions: Huh7 HCV replicon, higher = more signal, called active from +8 up or from −8 down;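 further: Huh7 hepatoma cells carrying a hepatitis C replication reporter with no stimulus; test concentration not given here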
[13] = P. aeruginosa biofilm formation inhibitors, primary screen, PAO1 strain, BacTiter-Glo luminescence, LB-PBS (AID 1144); conditions: 12 h, higher = more signal
[14] = CREB reporter modulators without forskolin, primary screen, cell-based, PC12, CRE-LacZ reporter, unstimulated (AID 1145); conditions: no forskolin, luminescence, 4.5 h, higher = more signal, called active from +8 up or from −8 down
[15] = CREB reporter modulators under forskolin, primary screen, cell-based, PC12, CRE-LacZ reporter, forskolin-stimulated (AID 1146); conditions: luminescence, 4.5 h, higher = more signal, called active from +8 up or from −8 down;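 further: PC12 cells with 6xCRE LacZ reporter stimulated by forskolin 10 µM; beta-galactosidase reporter signal reflecting CREB driven transcription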
[16] = biological target: Streptavidin (Streptomyces avidinii) (UniProt P22629); test: streptavidin binders on small-molecule microarray, primary screen, artefact control for SMM compound annotation, biophysical, 635/667 nm fluorescence (AID 1147); conditions: streptavidin binding, higher = more signal;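 further: signal reflects streptavidin binding to arrayed compounds as a control protein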
[17] = small-molecule binders of probe aInhba, primary screen, biochemical, small-molecule microarray, 635/667 nm fluorescence (AID 1148); conditions: higher = more signal;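 further: score merges 667nm spot fluorescence with signal-to-noise for antibody binding to printed compounds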
[18] = biological target: Torsin-1A (Homo sapiens) (UniProt O14656); test: torsin A binders from cell lysate, primary screen, small-molecule microarray, wild-type, 635/667 nm (AID 1149); conditions: COS7 hTOR1A-WT lysate, 635 nm fluorescence, higher = more signal
[19] = biological target: Torsin-1A (Homo sapiens) (UniProt O14656); test: small-molecule binders of mutant TOR1A in lysate, primary screen, cell lysate, small-molecule microarray, COS7 lysate, 635/667 nm fluorescence (AID 1150); conditions: COS7 hTOR1A mutant lysate, 635 nm fluorescence, higher = more signal;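 further: score pools 667 nm emission and signal to noise measuring lysate protein binding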
[20] = tested on: Sonic hedgehog protein (Shh); test: small-molecule binders of Shh protein, primary screen, biochemical, small-molecule microarray, 635/667 nm fluorescence (AID 1151); conditions: small-molecule microarray binding, 635 nm fluorescence; higher = more signal;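 further: Shh protein binding to compounds spotted on small-molecule microarray slides; score combines spot fluorescence intensity with signal-to-noise across triplicate slides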

Chain of Streptavidin (Streptomyces avidinii) (P22629 whole entry, looked up): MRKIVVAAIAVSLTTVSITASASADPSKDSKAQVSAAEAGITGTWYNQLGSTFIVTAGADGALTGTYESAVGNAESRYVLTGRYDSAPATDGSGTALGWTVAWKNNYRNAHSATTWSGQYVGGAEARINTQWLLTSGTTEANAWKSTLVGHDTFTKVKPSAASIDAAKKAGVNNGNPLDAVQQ
Chain of Fibroblast growth factor 2 (Homo sapiens) (P09038 whole entry, looked up): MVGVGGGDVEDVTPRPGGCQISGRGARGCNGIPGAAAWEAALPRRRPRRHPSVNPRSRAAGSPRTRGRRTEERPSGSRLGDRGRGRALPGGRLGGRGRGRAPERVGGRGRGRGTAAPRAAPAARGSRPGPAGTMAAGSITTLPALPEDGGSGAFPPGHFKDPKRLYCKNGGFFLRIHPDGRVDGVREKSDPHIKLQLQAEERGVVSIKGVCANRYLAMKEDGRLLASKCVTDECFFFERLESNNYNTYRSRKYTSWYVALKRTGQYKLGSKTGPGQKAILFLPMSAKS
Chain of Follistatin (Homo sapiens) (P19883 whole entry, looked up): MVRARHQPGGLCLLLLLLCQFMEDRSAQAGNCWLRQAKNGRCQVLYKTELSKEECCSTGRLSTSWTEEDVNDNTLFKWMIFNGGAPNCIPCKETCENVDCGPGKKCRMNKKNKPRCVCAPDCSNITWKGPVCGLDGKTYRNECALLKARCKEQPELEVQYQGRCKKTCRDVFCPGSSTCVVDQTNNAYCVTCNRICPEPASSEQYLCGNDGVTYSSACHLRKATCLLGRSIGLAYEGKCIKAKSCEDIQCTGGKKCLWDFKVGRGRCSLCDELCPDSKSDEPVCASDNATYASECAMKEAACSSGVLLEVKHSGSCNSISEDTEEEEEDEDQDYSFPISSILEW
Chain of Luciferin 4-monooxygenase (Photinus pyralis) (P08659 whole entry, looked up): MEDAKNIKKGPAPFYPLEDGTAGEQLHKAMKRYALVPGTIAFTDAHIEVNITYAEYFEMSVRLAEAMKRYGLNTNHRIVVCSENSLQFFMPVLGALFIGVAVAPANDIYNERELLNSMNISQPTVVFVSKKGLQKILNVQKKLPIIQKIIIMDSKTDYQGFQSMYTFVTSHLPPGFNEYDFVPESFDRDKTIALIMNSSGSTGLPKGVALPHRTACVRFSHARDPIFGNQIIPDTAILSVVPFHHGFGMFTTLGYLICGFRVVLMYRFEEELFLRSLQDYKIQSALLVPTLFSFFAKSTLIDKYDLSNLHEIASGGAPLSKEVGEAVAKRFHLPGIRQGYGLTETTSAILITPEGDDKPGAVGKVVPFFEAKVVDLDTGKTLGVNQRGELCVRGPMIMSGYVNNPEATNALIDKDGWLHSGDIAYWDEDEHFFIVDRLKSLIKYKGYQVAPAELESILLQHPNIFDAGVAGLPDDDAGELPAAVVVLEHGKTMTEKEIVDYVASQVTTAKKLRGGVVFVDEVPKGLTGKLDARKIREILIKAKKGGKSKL
Chain of Torsin-1A (Homo sapiens) (O14656 whole entry, looked up): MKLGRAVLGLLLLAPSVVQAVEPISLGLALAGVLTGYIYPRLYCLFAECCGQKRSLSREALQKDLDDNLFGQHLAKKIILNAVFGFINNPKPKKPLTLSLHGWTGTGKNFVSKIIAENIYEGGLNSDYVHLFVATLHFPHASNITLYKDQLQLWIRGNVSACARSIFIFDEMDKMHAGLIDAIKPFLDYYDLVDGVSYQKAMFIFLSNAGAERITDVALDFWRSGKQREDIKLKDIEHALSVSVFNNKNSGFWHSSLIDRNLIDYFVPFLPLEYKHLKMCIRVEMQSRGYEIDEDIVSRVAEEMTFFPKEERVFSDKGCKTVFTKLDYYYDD
Chain of Focal adhesion kinase 1 (Homo sapiens) (Q05397 whole entry, looked up): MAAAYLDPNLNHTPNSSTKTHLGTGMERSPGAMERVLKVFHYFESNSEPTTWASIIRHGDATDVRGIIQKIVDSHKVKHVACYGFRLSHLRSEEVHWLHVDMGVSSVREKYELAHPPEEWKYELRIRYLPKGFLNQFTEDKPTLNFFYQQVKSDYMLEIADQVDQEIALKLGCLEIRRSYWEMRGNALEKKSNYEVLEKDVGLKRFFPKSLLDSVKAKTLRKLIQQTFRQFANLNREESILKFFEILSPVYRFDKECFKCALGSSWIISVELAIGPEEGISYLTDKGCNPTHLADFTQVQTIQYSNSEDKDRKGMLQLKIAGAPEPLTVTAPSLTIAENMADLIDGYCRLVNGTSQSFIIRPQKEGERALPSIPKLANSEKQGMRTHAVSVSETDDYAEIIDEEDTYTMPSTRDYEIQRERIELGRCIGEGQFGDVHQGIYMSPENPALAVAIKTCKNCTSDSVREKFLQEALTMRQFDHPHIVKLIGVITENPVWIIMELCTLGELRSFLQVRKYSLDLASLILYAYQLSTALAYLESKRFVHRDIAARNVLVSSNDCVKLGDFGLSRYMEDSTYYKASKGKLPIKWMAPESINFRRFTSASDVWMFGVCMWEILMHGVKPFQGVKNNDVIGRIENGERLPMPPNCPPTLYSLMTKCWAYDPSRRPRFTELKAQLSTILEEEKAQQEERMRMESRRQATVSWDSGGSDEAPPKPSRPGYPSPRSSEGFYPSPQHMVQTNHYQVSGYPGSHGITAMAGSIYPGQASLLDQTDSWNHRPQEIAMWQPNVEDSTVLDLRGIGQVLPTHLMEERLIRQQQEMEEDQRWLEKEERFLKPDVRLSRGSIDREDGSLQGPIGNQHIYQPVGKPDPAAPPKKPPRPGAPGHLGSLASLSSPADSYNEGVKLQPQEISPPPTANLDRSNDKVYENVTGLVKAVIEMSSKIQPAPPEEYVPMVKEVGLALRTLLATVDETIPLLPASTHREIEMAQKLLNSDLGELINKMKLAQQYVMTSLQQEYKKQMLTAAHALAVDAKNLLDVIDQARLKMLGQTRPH

| SMILES | composite z-score [1] | composite z-score [2] | composite z-score [3] | composite z-score [4] | composite z-score [5] | composite z-score [6] | z-score [7] | composite z-score [8] | composite z-score [9] | z-score [10] | composite z-score [11] | z-score [12] | z-score [13] | z-score [14] | z-score [15] | composite z-score [16] | composite z-score [17] | composite z-score [18] | composite z-score [19] | composite z-score [20] |
| --- | --- | --- | --- | --- | --- | --- | --- | --- | --- | --- | --- | --- | --- | --- | --- | --- | --- | --- | --- | --- |
| CN(C)CCCCCCNC(=O)[C@@H]1C[C@@H]2C(=O)N[C@@H](CCCC[N+](C)(C)C)C(=O)N2[C@@H]1c1cccc(OCCO)c1 | 2.34 | 0.13 | -0.159 | 0.104 | 0.704 | 0.645 | 0.417 | -0.601 | 0.853 | -2.44 (inactive) | 0.144 | -0.966 (inactive) | -0.217 (inactive) | -0.805 (inactive) | -0.416 (inactive) | -0.3 | 0.0569 | 0.327 | -0.284 | -0.371 |
| C=C(CCCC)C(=O)CC[C@H](OC(=O)c1ccccc1-c1ccccc1C(=O)O)c1cccc(OCCO)c1 | -0.413 | -0.298 | -0.194 | -0.435 | -0.0662 | 0.591 | 0.15 | 0.191 | -0.373 | -0.755 (inactive) | -0.151 | -0.548 (inactive) | -0.77 (inactive) | 0.434 (inactive) | 5.04 (inactive) | -0.352 | -0.179 | 0.259 | 0.114 | 0.847 |
| COC(=O)[C@@]1(Cc2ccccc2)[C@H]2c3cc(C(=O)N(C)C)n(Cc4nc5ccccc5[nH]4)c3C[C@H]2CN1C(=O)c1ccccc1 | 1.85 | 1.24 | 0.872 | 1.03 | 0.804 | -0.378 | 0.157 | -0.414 | 0.779 | -1.77 (inactive) | 0.118 | -2.07 (inactive) | -0.142 (inactive) | 0.959 (inactive) | -0.0536 (inactive) | 1.26 | 0.337 | 0.626 | 0.853 | -0.441 |
| COc1c(C)cc(-c2cc3c(c(CCc4ccccc4)n2)[Si](C(C)C)(C(C)C)O[C@H]3c2ccccc2)cc1C | -0.439 | -0.425 | -0.191 | -0.543 | 0.029 | -0.278 | 0.386 | 0.268 | 0.183 | -0.183 (inactive) | -0.169 | -2.84 (inactive) | -0.0716 (inactive) | -0.272 (inactive) | 0.412 (inactive) | -0.0663 | -0.128 | -1.11 | -0.554 | -0.11 |
| CC(C)N1C(=O)[C@@]2(Cc3ccccc31)c1ccccc1C(=O)N(Cc1ccccc1C(F)(F)F)[C@H]2c1ccc(CO)cc1 | 0.175 | 0.174 | 0.368 | -0.0628 | 0.902 | 1.18 | -0.602 | 0.76 | -0.203 | -0.301 (inactive) | 0.15 | -0.222 (inactive) | -0.121 (inactive) | 0.155 (inactive) | 0.176 (inactive) | -0.0569 | 0.46 | -0.375 | -0.139 | 0.376 |
| C=CCN1C(=O)[C@]2(O[C@H](CCO)[C@@H]([Si](C)(C)c3ccc(OC)cc3)[C@@H]2C)c2cc(N3C(=O)c4ccccc4Oc4ccccc43)ccc21 | 0.309 | 1.14 | 0.215 | 0.694 | 0.157 | 0.0857 | -1.36 | 0.591 | 0.51 | 0.368 (inactive) | 0.169 | -7.94 (inactive) | -0.323 (inactive) | 22.6 (active) | -3.24 (inactive) | 0.763 | -0.045 | 0.493 | 0.418 | 0.804 |
| [N-]=[N+]=NCc1ccccc1[C@H]1OC(c2ccc(OCCCO)cc2)=N[C@@]1(CCS(=O)(=O)c1ccccc1)C(=O)NCCN1CCOCC1 | 1.35 | 1.27 | 0.907 | 1.04 | 0.777 | 0.188 | 0.577 | -0.237 | 0.57 | -3.06 (inactive) | 0.806 | -0.712 (inactive) | -0.561 (inactive) | 0.115 (inactive) | -0.871 (inactive) | 0.38 | 0.54 | 0.234 | 0.183 | -0.597 |
| CC(C)(C)OC(=O)CC[C@]1(C(=O)N2CCOCC2)COC(c2ccc(OCCCO)cc2)=N1 | 2.44 | 0.882 | 0.427 | 0.507 | -0.0198 | -0.225 | 1.62 | -0.692 | 0.672 | -1.06 (inactive) | -0.278 | -0.107 (inactive) | -0.367 (inactive) | 1.34 (inactive) | -0.841 (inactive) | -0.0376 | 0.171 | 0.701 | 1.48 | -0.447 |
| O=C/C=C/c1ccc(-c2ccccc2)cc1 | -0.221 | -0.142 | -0.164 | -0.964 | 0.276 | -0.377 | 0.294 | -0.155 | -0.484 | 0.0686 (inactive) | -0.166 | -2.73 (inactive) | 1.68 (inactive) | 2.11 (inactive) | 3.74 (inactive) | 0.175 | -0.101 | -0.0497 | 0.0552 | 0.083 |
| C=CC[C@H](O)c1ccc(O)c2ccccc12 | 1.02 | 0.604 | 0.126 | 0.24 | 1.4 | 1.49 | -0.0561 | 1.26 | 0.742 | -2.47 (inactive) | 0.188 | 0.273 (inactive) | -0.725 (inactive) | 6.45 (inactive) | 1.82 (inactive) | 0.881 | -0.101 | 0.172 | 0.46 | 1.96 |
| COC(=O)c1ccc(OC)c(/C=C\CC(OC(=O)c2ccncc2)c2ccccc2)c1 (stereo not given) | 0.429 | -0.0099 | -0.111 | -0.237 | 1.1 | 1.22 | 1.64 | 0.904 | 0.947 | -1.89 (inactive) | 0.114 | -3.7 (inactive) | -0.526 (inactive) | 12.5 (active) | -1.88 (inactive) | 1.79 | -0.154 | 0.217 | 0.292 | 1.14 |
| O=C1O[C@H](c2ccccc2)[C@H](c2ccccc2)N2[C@H]1[C@@H](C(=O)Nc1nc3ccccc3s1)[C@]1(C(=O)Nc3ccccc31)[C@H]2c1ccccc1OCCO | 1.71 | 0.813 | 0.832 | 0.966 | 0.453 | 0.64 | -1.84 | 0.0835 | 1.02 | 0.389 (inactive) | -0.023 | -4.68 (inactive) | -0.804 (inactive) | 0.272 (inactive) | 0.519 (inactive) | 1.25 | 0.161 | 0.869 | 1.11 | 0.465 |

Source: PubChem BioAssay
